Common to all, as to experiment: qHTS profiling for inhibitors of Plasmodium falciparum proliferation (AID 504749); further: nearly all actives have a fitted effect of over 60% in size
Holding throughout (details): P. falciparum in erythrocytes, SYBR Green DNA, 72 h; series mostly up to 28.7 µM

For assay [1], the system named is ATS189. Put shortly:
(§1)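 Parasite proliferation within erythrocytes, 72 h exposure. Endpoint: SYBR Green I fluorescence after overnight lysis at room temperature. Controls: 0.29 uM artemisinin, DMSO.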

For assay [2], the system named is ATS95. Put shortly:
as §1

The test system of assay [3] is C2A. In outline: as §1
Assay [4] concerns CP185. Put shortly: as §1
Assay [5] relates to CP191. In outline: as §1
Assay [6] relates to CP192. Put shortly:
as §1

Assay [7] concerns CP194. Put shortly:
as §1

The subject of assay [8] is CP201. Put shortly: as §1
Assay [9] concerns CP203. In outline: as §1
The subject of assay [10] is CP211. In outline:
as §1

Assay [11] has as its system CP215. Put shortly:
as §1

The subject of assay [12] is CP217. Put shortly:
as §1

In assay [13] the test system is CP237. Put shortly:
as §1

Assay [14] has as its system CP238. In outline: as §1
Assay [15] relates to CP247. In outline:
as §1

Assay [16] has as its system CP250. In outline: as §1
The test system of assay [17] is CP252. In outline:
as §1

For assay [18], the system named is CP256. Put shortly: as §1
Assay [19] deals with CP260. In outline: as §1
Assay [20] relates to CP262. Put shortly:
as §1

Records with an inconclusive call do not appear. Active and inactive are the calls of the source. The call rests on the fitted dose curve; in most records, active means well fitted inhibition curve with a large enough effect; inconclusive means small, poorly fitted or top-dose-only effect; inactive means flat fitted curve, though single readings scatter.
Potency means the concentration at half of the fitted maximal effect.

Take `NC(N)=NCc1cccc(I)c1`: the Potency result in assay [1], in assay [2], in assay [3], in assay [4], in assay [5] and in assay [6] was “inactive” each time. The Potency entry in assay [7], in [8], in assay [9], in [10], in assay [11] and in assay [12] was “inactive” in each case. The Potency entry in assay [13], in [14], in assay [15], in [16], in assay [17] and in assay [18] was “inactive” in each case.
In the case of `Cc1c[nH]c2ccccc12`, the Potency result in assay [1], in assay [2], in [3], in [4], in assay [5] and in assay [6] was “inactive” throughout. In addition, the Potency entry in assay [7], in assay [8], in assay [9], in assay [10], in assay [11] and in [12] was “inactive” in each case. Moreover, the Potency result in assay [13], in assay [14], in assay [15], in [16], in [17] and in assay [18] was “inactive” in each case. In addition, the Potency entry in assay [19] and in [20] was “inactive” each time.
On to `OCc1ccccn1`, for which the Potency result in assay [1], in assay [2], in [3], in assay [4], in assay [5] and in [6] was “inactive” throughout. Besides, the Potency entry in assay [7], in assay [8], in [9], in assay [10], in [11] and in assay [12] was “inactive” each time. The Potency entry in assay [13], in [14], in [15], in assay [16], in assay [17] and in assay [18] was “inactive” each time. Also, the Potency result in assay [19] and in assay [20] was “inactive” each time.
`COc1ccc(-c2cc(C(F)F)nn2-c2ccc(S(N)(=O)=O)cc2)cc1F`: the Potency result in assay [1], in [2], in [3], in assay [4], in [5] and in [6] was “inactive” in each case. Moreover, the Potency result in assay [7], in [8], in assay [9], in assay [10], in assay [11] and in assay [12] was “inactive” throughout. Further, the Potency result in assay [13], in [14], in [15], in assay [16], in assay [17] and in assay [18] was “inactive” each time. Also, the Potency result in assay [19] and in assay [20] was “inactive” in each case.
Turning to `CCCCC(CC)COC(=O)/C=C/c1ccc(OC)cc1` (configuration not stated), the Potency entry in [1], in assay [2], in [3], in [4], in assay [5] and in [6] was “inactive” throughout. Moreover, the Potency result in [7], in assay [8], in assay [9], in assay [10], in [11] and in assay [12] was “inactive” throughout. Further, the Potency entry in assay [13], in assay [14], in assay [15], in assay [16], in [17] and in assay [18] was “inactive” throughout. In addition, the Potency result in [19] and in assay [20] was “inactive” in each case.
Take `CCCCCCCC/C=C\CCCCCCCCN`: the Potency entry in assay [1], in assay [2], in [3], in [4], in [5] and in assay [6] was “inactive” each time. The Potency result in assay [7], in [8], in [9], in assay [10], in assay [11] and in assay [12] was “inactive” each time. In addition, the Potency result in [13], in assay [14], in assay [15], in assay [16], in assay [17] and in assay [18] was “inactive” throughout. The Potency entry in assay [19] and in [20] was “inactive” each time.
As to `Cn1c(=O)c2[nH]c(Br)nc2n(C)c1=O`, the Potency entry in assay [1], in assay [2], in [3], in assay [4], in assay [5] and in assay [6] was “inactive” throughout. For the same molecule, the Potency result in [7], in [8], in assay [9], in [10], in assay [11] and in assay [12] was “inactive” throughout. The Potency result in assay [13], in [14], in [15], in [16], in assay [17] and in assay [18] was “inactive” in each case. Moreover, the Potency entry in [19] and in [20] was “inactive” each time.
On to `Cc1ccc(O)c([C@H](CCN(C(C)C)C(C)C)c2ccccc2)c1`, for which the Potency in [1] was 3.98 µM (active); in [2] it was 3.55 µM (active); in [3], 11.2 µM (active); in [4] it was 10 µM (active); in assay [5], 7.08 µM (active); in assay [6], 13.5 µM (active). Moreover, the Potency in assay [7] was 5.36 µM (active); in [8], 13.5 µM (active); in assay [9], 3.79 µM (active); in assay [10], 9.53 µM (active); in assay [11], 6.75 µM (active); in assay [12], 5.01 µM (active). Besides, the Potency is 5.01 µM (active) in assay [13]; 4.47 µM (active) in assay [14]; 6.31 µM (active) in [15]; 11.2 µM (active) in assay [16]; 6.31 µM (active) in assay [17]; 7.94 µM (active) in assay [18]. In [19], the Potency was 5.01 µM (active).
As to `O=C(Nc1ncc([N+](=O)[O-])s1)c1cccs1`, the Potency entry in assay [1], in assay [2], in [3], in assay [4], in assay [5] and in [6] was “inactive” each time. Further, the Potency entry in assay [7], in [8], in [9], in assay [10], in [11] and in [12] was “inactive” in each case. Moreover, the Potency result in [13], in assay [14], in assay [15], in assay [16], in assay [17] and in [18] was “inactive” each time. Also, the Potency result in assay [19] and in [20] was “inactive” in each case.
`CCOc1ccccc1OCCN[C@H](C)Cc1ccc(OC)c(S(N)(=O)=O)c1`: the Potency result in assay [1], in assay [2], in assay [3], in assay [4], in assay [5] and in assay [6] was “inactive” throughout. For the same molecule, the Potency result in assay [7], in assay [8], in [9], in assay [10], in [11] and in [12] was “inactive” each time. Also, the Potency result in assay [13], in [14], in [15], in [16], in assay [17] and in assay [18] was “inactive” each time. For the same molecule, the Potency entry in assay [19] and in assay [20] was “inactive” in each case.
Regarding `CC(=O)N[C@@H](CCC(=O)O)C(=O)O`, the Potency entry in assay [1], in assay [2], in assay [3], in assay [4], in assay [5] and in assay [6] was “inactive” in each case. Also, the Potency result in assay [7], in [8], in assay [9], in [10], in assay [11] and in [12] was “inactive” throughout. The Potency entry in assay [13], in assay [14], in assay [15], in assay [16], in assay [17] and in assay [18] was “inactive” each time. In addition, the Potency result in assay [19] and in assay [20] was “inactive” in each case.
Turning to `NC(=O)c1ccccc1O`, the Potency result in assay [1], in assay [2], in [3], in [4], in assay [5] and in assay [6] was “inactive” each time. The Potency entry in assay [7], in assay [8], in [9], in assay [10], in assay [11] and in assay [12] was “inactive” in each case. Also, the Potency entry in assay [13], in assay [14], in [15], in assay [16], in [17] and in assay [18] was “inactive” throughout. In addition, the Potency result in assay [19] and in assay [20] was “inactive” throughout.
For the molecule `O=C1C(O)=C(O)C(=O)C(O)=C1O`, the Potency result in assay [1], in assay [2], in assay [3], in assay [4], in assay [5] and in assay [6] was “inactive” each time. Besides, the Potency result in assay [7], in assay [8], in [9], in assay [10], in assay [11] and in [12] was “inactive” throughout. The Potency result in assay [13], in assay [14], in assay [15], in assay [16], in [17] and in assay [18] was “inactive” each time. Moreover, the Potency result in assay [19] and in assay [20] was “inactive” each time.

(Values after PubChem BioAssay (NCATS).)
